In PubChem BioAssay (NCATS):
Records with an inconclusive call do not appear. Values without a mark were called inactive. Calls come from the whole dose curve; as a rule, active = well fitted inhibition curve with a large enough effect; inconclusive = small, poorly fitted or top-dose-only effect; inactive = flat fitted curve, though single readings scatter.

target: Calcium and integrin-binding protein 1 (Homo sapiens) (UniProt Q99828); assay: Primary qHTS for Identification of Calcium Integrin Binding Protein 1 (CIB1) Competitor (AID 1508620); details: CIB1-GST / FITC-alphaIIb peptide fluorescence polarization; series mostly up to 114 µM; activity change, negative = inhibition: at the top concentration; note: top concentration of the series differs between compounds
Summary of the method: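 Fluorescence polarization competition: GST-tagged CIB1 (1 uM final) preincubated with compound 15 min at room temperature, then FITC-labelled alphaIIb peptide (100 nM final) added. After 15 min at room temperature, polarization read at Ex 480/Em 540.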
% is set by controls: 0 for no effect and ±100 for the full control effect.

Calcium and integrin-binding protein 1 (Homo sapiens), sequence (Q99828 whole entry, looked up): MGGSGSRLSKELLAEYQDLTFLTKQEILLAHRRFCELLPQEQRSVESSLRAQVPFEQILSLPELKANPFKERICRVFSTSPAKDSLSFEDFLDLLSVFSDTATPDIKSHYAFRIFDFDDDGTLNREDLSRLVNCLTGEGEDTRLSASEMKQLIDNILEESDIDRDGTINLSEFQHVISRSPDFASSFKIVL

Going from `O=C(O)c1cccc(-n2cccc2)c1` to `O=C1c2ccccc2C(=O)N1c1ccc(O)cc1`, the “activity change, negative = inhibition” value falls from -0.414% to -4.23%.

Compared with `Cc1cc2c(s1)c1cnn(Cc3ccc(OC(F)F)cc3)c(=O)c1n2C`, `Cc1ccc(CN(C)c2ncnc3ccc(-c4ccc(C#N)n4C)cc23)o1` is higher in “activity change, negative = inhibition” value: -2.55% for the first, 17.4% for the second.

Compared with `O=C(OCC#CCSc1nnc(-c2cccs2)o1)c1ccc(F)cc1`, `Cc1ccc(C(=O)Oc2ccc(-c3nc4ccccc4[nH]3)cc2)cc1Br` is lower in “activity change, negative = inhibition” value: 2.34% for the first, -3.94% for the second.

Compared with `Oc1cc(Nc2ccccc2)cc2cccnc12`, `Oc1ccc(COC2CCCC2)c2cccnc12` is higher in “activity change, negative = inhibition” value: -4.53% for the first, -1.54% for the second.

First: CC(C)c1ccccc1-c1ncc(F)c(NCc2ccc(-c3cccnc3)s2)n1
Second: COc1cc(NC(=O)C(OC(=O)CNC(=O)c2ccccc2)c2ccccc2)c(OC)cc1Cl (stereo not given)
The “activity change, negative = inhibition” value of the first is lower: -0.0334% for the first, 1.25% for the second.

Going from `CC(=O)NC(c1cc(Cl)c2cccnc2c1O)C1CC1` (stereo not given) to `CN(C)c1cnc2c(O)ccc(C(=O)O)c2c1`, the “activity change, negative = inhibition” value falls from -18.6% to -20%.

Compared with `Cc1cc(NC(=O)Nc2nnc(C3CCCCC3)s2)ccc1Br`, `CN(C)c1cccc(-c2nc(N3CCC(C(N)=O)CC3)ncc2F)c1` is higher in “activity change, negative = inhibition” value: 0.722% for the first, 2.2% for the second.

Going from `Cc1ccc(NS(=O)(=O)c2cc3c(cc2C)NC(=O)CO3)cc1C` to `Cn1cccc1CN=C1NC2=C(C(=O)CCC2)C(c2[nH]ncc2Cl)N1` (stereo not given), the “activity change, negative = inhibition” value falls from 0.574% to -1.84%.

Going from `CNC(=O)c1cnn2c(C)cc(C)nc12` to `COC(=O)c1ccc(O)c2ncc(-c3ccc(C(=O)N4CCN(C)CC4)cc3)cc12`, the “activity change, negative = inhibition” value falls from -1.46% to -5.08%.

For `C=Cc1nc(Nc2cc(F)cc(F)c2)nc(NC2CCCC2)n1`, the “activity change, negative = inhibition” value was 9.06%.

For `COc1ccc(C(CC(=O)N2CC(C)CC(C)C2)c2c(O)cc(OC)cc2OC)cc1` (stereo not given), the “activity change, negative = inhibition” value was 4.16% [at 228 µM].
